A selection: hits, their analogues and other compounds. The true share with any hit is near 1.2%.
RGS7-Gao reg = regulators of human RGS7-Galphao interaction | hit rate 0.35% among 220,000 | binding response (% of control), % at 10 µM | P09471 | Multiplexed bead flow cytometry, RGS7-Galphao binding; actives lie on both sides; in the data active = binding response below about 49% or above about 150%; inconclusive = no clear call, values can overlap the other calls; inactive = in between;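 also: fluorescent Galphao held in activated GDP-AlF4 state binding bead-coupled RGS7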
Target sequence (P09471 whole entry, looked up): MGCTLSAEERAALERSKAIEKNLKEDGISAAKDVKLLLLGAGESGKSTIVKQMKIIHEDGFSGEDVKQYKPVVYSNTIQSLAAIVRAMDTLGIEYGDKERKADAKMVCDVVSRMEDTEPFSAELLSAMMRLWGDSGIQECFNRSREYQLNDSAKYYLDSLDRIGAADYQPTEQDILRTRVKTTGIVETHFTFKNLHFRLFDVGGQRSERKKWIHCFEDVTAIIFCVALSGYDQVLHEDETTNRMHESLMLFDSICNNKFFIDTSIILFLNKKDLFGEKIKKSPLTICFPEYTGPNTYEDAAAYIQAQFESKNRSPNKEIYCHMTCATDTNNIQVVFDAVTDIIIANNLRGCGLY
RGS16-Gao = RGS16-Galphao interaction regulator (human); bead-based flow cytometry RGS16-Galphao binding, fluorescence; actives lie on both sides; hit rate 0.38% among 220,000; AID 1441; binding response (% of control), % at 10 µM;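 also: Galphao activated by GDP with aluminum fluoride before binding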
Target sequence (O15492 whole entry, looked up): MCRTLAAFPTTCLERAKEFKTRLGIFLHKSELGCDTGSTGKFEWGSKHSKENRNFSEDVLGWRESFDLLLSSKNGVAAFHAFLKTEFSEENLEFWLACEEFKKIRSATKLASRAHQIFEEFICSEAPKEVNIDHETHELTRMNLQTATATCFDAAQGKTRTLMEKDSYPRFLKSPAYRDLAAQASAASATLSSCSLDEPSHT
Target sequence (P09471 whole entry, looked up): as the sequence (P09471 whole entry, looked up) above
Avidin fluor = compound fluoresces at 488/530 nm on avidin beads; compound fluorescence 488/530 nm, flow cytometry; hits give high values; fluorescence (KMESF) at 10 µM; hit rate 0.38% among 220,000; in the data active = fluorescence above about 47
RGS8-Gao = regulators of human RGS8-Galphao interaction; response (percent of control binding), % at 10 µM; hit rate 0.34% among 220,000; multiplexed bead flow cytometry, RGS8-Galphao binding; actives lie on both sides; in the data active = response below about 60% or above about 140%; inactive = in between;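 also: Galphao activated as the GDP aluminium fluoride complex binding bead-coupled RGS8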
RGS4-Gao reg = modulates binding of RGS4 to human Galphao; hit rate 0.33% among 220,000; AID 1415; Multiplexed bead flow cytometry; actives lie on both sides; P09471; binding response (% of control), % at 10 µM; in the data active = binding response below about 49% or above about 150%; inactive = in between;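 also: fluorescent Galphao activated with aluminum fluoride binding bead-coupled RGS4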
GSH fluor = GSH bead compound fluorescence profile. GSH beads flow cytometry, compound fluorescence 488/530 nm; hits give high values. hit rate 0.25% among 190,000. fluorescence (KMESF) at 10 µM; in the data active = fluorescence above about 89;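 also: glutathione beads carrying GST-tagged Bcl family fusion proteins plus one bare bead set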
RGS-Gao = modulates binding between human RGS4 and Galphao. multiplexed bead flow cytometry, RGS–Galpha-o binding. AID 1504. shares compounds with RGS16-Gao. hit rate 99% among 1,600. RGS4–Galpha-o binding response, % at 10 µM;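 also: fluorescently labeled Galpha-o bound to GDP with aluminium fluoride binding biotinylated RGS beads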
Biotin-avidin = counter-screen: compounds disrupting biotin binding to avidin beads | 1,700 tested, under 10 active | streptavidin beads, fluorescein-biotin binding, flow cytometry | inhibition, % at 10 µM | AID 1783 | shares compounds with RGS16-Gao;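 active = inhibition above 50%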;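 also: median green fluorescence of gated singlet beads compared with DMSO control wells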
RGS8-Gao single = confirmation of regulators of human RGS8-Galphao interaction. shares compounds with RGS16-Gao. bead-based flow cytometry RGS8-Galphao binding, fluorescence; actives lie on both sides. AID 1836. hit rate 3% among 1,700. binding response (% of control), % at 10 µM; in the data active = binding response below about 72% or above about 130%; inactive = in between;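 also: Galphao activated as GDP AlF4 complex before binding bead RGS8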
RGS7-Gao confirm = RGS7-Galphao interaction regulation, single point confirmation; response (percent of control binding), % at 10 µM; shares compounds with RGS16-Gao; bead-based flow cytometry RGS7-Galphao binding; actives lie on both sides; hit rate 7.8% among 1,700; in the data active = response below about 75% or above about 130%; inactive = in between;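 also: fluorescent Galphao activated with GDP and aluminum fluoride binding bead-coupled RGS7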
RGS16-Gao single = RGS16-Galphao interaction regulation, single point confirmation; shares compounds with RGS16-Gao; bead-based flow cytometry, RGS16-Galphao binding; actives lie on both sides; response (% of control binding), % at 10 µM; hit rate 4% among 1,700; AID 1838; in the data active = response below about 74% or above about 130%; inactive = in between;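 also: Galphao activated as the GDP aluminium fluoride complex binding bead-coupled RGS16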
RGS4-Gao single = confirmation of regulators of human RGS4-Galphao interaction. shares compounds with RGS16-Gao. RGS4-Galphao binding, multiplexed bead flow cytometry; actives lie on both sides. binding response (% of control), % at 10 µM. hit rate 4% among 1,700. AID 1840; in the data active = binding response below about 74% or above about 130%; inactive = in between
RGS19-Gao single = RGS19-Galphao interaction regulation, single point confirmation. shares compounds with RGS16-Gao. hit rate 5% among 1,700. response (percent of control binding), % at 10 µM. AID 1841. bead-based flow cytometry RGS19-Galphao binding; actives lie on both sides; in the data active = response below about 50% or above about 160%; inactive = in between
Hits are given with their value; . = inactive; ? = inconclusive; / = not tested or not shown; [ ] = dose if it differs, or a comment. Unless noted, no rule for the calls is given here.

SMILES	RGS7-Gao reg	RGS16-Gao	Avidin fluor	RGS8-Gao	RGS4-Gao reg	GSH fluor	RGS-Gao	Biotin-avidin	RGS8-Gao single	RGS7-Gao confirm	RGS16-Gao single	RGS4-Gao single	RGS19-Gao single
COc1ccc(C(=O)c2c[nH]c(C(=O)NCc3ccco3)c2)cc1	20	1.2	.	18	29	.	/	.	.	.	.	.	.
Cc1csc(C(=O)NN)c1N(C)C	?	.	.	.	.	/	/	/	/	/	/	/	/
Cc1nn(-c2ccccc2)c(C)c1/C=N\N1CCN(c2ccc(Cl)cc2)CC1	/	/	/	/	/	.	/	.	.	.	.	.	.
Cc1ccc(CN(c2ccc(C(=O)Nc3cccnc3)cc2)S(C)(=O)=O)cc1	15.6	4.8	.	31.8	-2.8	.	/	.	.	.	.	.	.
CCN1CCCc2cc(CN(CCN3CCOCC3)C(=S)Nc3cccc(Cl)c3)ccc21	.	.	.	.	.	.	/	/	/	/	/	/	/
N#C/C(=C/c1ccc(N2CCOCC2)o1)C(=O)Nc1ccccc1	198[activator]	.	55	.	159[activator]	.	/	.	.	.	.	.	.
O=C(C(=O)N1CCCc2ccccc21)N1CCCc2ccccc21	.	182.2[activator]	.	.	.	.	104.8	.	.	.	.	.	.
Cc1cc(C)cc(C(=O)NCC(=O)OCc2c(C)noc2C)c1	-0.1	1.9	.	15.3	15.7	.	/	.	.	.	.	.	.
CN(CC(=O)Nc1ccc(N2CCOCC2)cc1)Cc1cc(=O)n2ccsc2n1	.	.	.	.	.	.	/	/	/	/	/	/	/
Cc1ccc(S(=O)(=O)C(F)(F)F)cc1NC(=O)c1cccnc1	.	180.6[activator]	.	.	.	.	107.7	.	.	.	.	.	.
CCN(CC)c1cc(C)c2cc(NC(=O)c3ccc(Br)o3)ccc2n1	.	.	.	.	.	.	/	/	/	/	/	/	/
Cn1cnnc1SCC(=O)c1ccc(O)c(O)c1	.	.	.	.	.	.	/	/	/	/	/	/	/
Cc1nnc(SCCN2CCOCC2)c2nn(-c3ccccc3F)c(C)c12	.	180.4[activator]	.	.	.	.	110.5	.	.	.	.	.	.
CC(=O)c1sc(C(C)(C)C)cc1NC(=O)c1ccccc1C(=O)O	?	.	.	.	.	/	/	/	/	/	/	/	/
O=C(CN(Cc1ccccc1)S(=O)(=O)c1ccc2c(c1)OCCO2)Nc1ccc2c(c1)OCCO2	261[activator]	.	95	.	184[activator]	.	/	.	.	.	.	.	.
COc1ccc(S(=O)(=O)Nc2cc(Sc3ncn[nH]3)c(O)c3ccccc23)cc1	.	11.2	.	.	.	.	72.5	/	/	/	/	/	/
CCOC(=O)/C(C#N)=N/Nc1ccccc1OC	.	20	.	.	.	.	88	.	.	.	.	.	.
CC(/C=C1\SC(=O)N(CCCC(=O)O)C1=O)=C\c1ccccc1	160[activator]	.	.	.	165[activator]	.	/	.	.	.	.	.	.
O=c1c2ccccc2sn1-c1ccc(S(=O)(=O)N2CCCC2)cc1	.	-3.0	.	31	.	.	92	.	59	.	40	.	8.6
O=S1(=O)[C@H]2C[C@@H]3C=C[C@]2(CN1Cc1ccc(C(F)(F)F)cc1)O3	?	.	.	.	.	/	/	.	.	.	.	.	.
COc1ccccc1-n1c(-c2cn(C)nc2C)n[nH]c1=S	.	13	.	.	.	.	93	.	.	.	.	.	.
CNC(=O)c1c(NC(=O)c2cccc(N3C(=O)CCC3=O)c2)sc2c1CCC2	?	-3.7	.	3.9	-2.7	/	/	.	.	.	.	.	.
CC(C)(C)Nc1nc(Oc2ccc(=O)n(-c3ccccc3)n2)nc(N2CCOCC2)n1	/	/	/	/	/	.	/	.	.	.	.	.	.
Cc1ccc(NS(=O)(=O)c2cccc(C(=O)OCC(=O)NCc3ccco3)c2)cc1	.	.	.	178[activator]	163[activator]	231	/	.	.	.	.	.	.
COc1ccc(Nc2ccc(S(=O)(=O)N3CCCCCC3)cc2[N+](=O)[O-])cc1	/	.	.	.	.	.	/	.	.	.	.	.	.
SMILES	RGS7-Gao reg	RGS16-Gao	Avidin fluor	RGS8-Gao	RGS4-Gao reg	GSH fluor	RGS-Gao	Biotin-avidin	RGS8-Gao single	RGS7-Gao confirm	RGS16-Gao single	RGS4-Gao single	RGS19-Gao single
c1ccc(Nc2c(-c3ccco3)nc3ccccn23)cc1	.	.	.	.	.	.	/	/	/	/	/	/	/
O=C1C(=O)c2ccc(-c3ccccc3)cc2-c2ccccc21	.	258.8[activator]	.	.	.	.	116.4	.	.	.	.	.	.
Cc1onc(-c2c(F)cccc2Cl)c1C(=O)N1CCOC12CCCCC2	.	.	.	.	.	.	/	/	/	/	/	/	/
CC(=O)c1ccc(NC(=O)Nc2ccc(Br)cc2C)cc1	216[activator]	184[activator]	76	.	204[activator]	.	/	.	.	.	.	.	.
CCOC(=O)CC(/C(C)=N\O)c1ccccc1 (stereo unspecified)	.	.	.	.	.	.	/	/	/	/	/	/	/
CCN(CC)c1ccc(NC(=O)c2cccc(F)c2)c(C)c1	40.3	.	.	53.1	44.7	.	/	.	.	.	.	.	.
Cc1ccccc1-n1c(-c2ccncc2)n[nH]c1=S	.	18.2	.	.	.	.	91.1	.	.	.	.	.	.
CCc1ccc(N2C(=O)CC(Cn3nc(C)cc3C)C2=O)cc1 (stereo unspecified)	?	.	.	.	.	/	/	/	/	/	/	/	/
O=C(CSc1ccc2ccccc2c1)NC1CCCc2ccccc21 (stereo unspecified)	.	.	.	.	.	.	/	/	/	/	/	/	/
CC(C)(C)Cn1c(=O)[nH]c(=O)c2cc([N+](=O)[O-])cnc21	.	.	.	.	.	.	/	/	/	/	/	/	/
O=C(CN1C(=O)C2C3CCC(C3)C2C1=O)N1CCN(Cc2ccccc2)CC1 (stereo unspecified)	.	.	.	.	.	.	/	/	/	/	/	/	/
Cc1ccc(OCC(=O)NCc2cccs2)c([N+](=O)[O-])n1	.	.	.	.	.	.	/	/	/	/	/	/	/
